According to the supplement of paper PMC6411743:
± gives the standard deviation of the averaged measurements. Targets with the largest changes are over-represented here; the source holds about 6,200 in all.

Compound: Nc1ncnc2c1ncn2[C@@H]1O[C@H](COP(=O)(O)OP(=O)(O)NP(=O)(O)O)[C@@H](O)[C@H]1O [adenylyl imidodiphosphate]
Test: NP40-soluble protein abundance relative to vehicle (solubility fold change) (ratio); higher = more soluble protein in presence of AMP-PNP
Outline: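 Jurkat crude lysate prepared with a Dounce homogeniser was treated at eight concentrations spanning 0.1 to 10 mM, 10 min at room temperature then 3 min at 37 °C. Solubilisation with 0.8% NP40 and benzonase and ultracentrifugation preceded TMT labelling of the supernatant for LC-MS/MS. Fold change against the detergent-processed vehicle was determined per replicate from vsn-normalised intensities, across three independent experiments.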

Sequence of UniProt Q6RI45 (Q6RI45 whole entry): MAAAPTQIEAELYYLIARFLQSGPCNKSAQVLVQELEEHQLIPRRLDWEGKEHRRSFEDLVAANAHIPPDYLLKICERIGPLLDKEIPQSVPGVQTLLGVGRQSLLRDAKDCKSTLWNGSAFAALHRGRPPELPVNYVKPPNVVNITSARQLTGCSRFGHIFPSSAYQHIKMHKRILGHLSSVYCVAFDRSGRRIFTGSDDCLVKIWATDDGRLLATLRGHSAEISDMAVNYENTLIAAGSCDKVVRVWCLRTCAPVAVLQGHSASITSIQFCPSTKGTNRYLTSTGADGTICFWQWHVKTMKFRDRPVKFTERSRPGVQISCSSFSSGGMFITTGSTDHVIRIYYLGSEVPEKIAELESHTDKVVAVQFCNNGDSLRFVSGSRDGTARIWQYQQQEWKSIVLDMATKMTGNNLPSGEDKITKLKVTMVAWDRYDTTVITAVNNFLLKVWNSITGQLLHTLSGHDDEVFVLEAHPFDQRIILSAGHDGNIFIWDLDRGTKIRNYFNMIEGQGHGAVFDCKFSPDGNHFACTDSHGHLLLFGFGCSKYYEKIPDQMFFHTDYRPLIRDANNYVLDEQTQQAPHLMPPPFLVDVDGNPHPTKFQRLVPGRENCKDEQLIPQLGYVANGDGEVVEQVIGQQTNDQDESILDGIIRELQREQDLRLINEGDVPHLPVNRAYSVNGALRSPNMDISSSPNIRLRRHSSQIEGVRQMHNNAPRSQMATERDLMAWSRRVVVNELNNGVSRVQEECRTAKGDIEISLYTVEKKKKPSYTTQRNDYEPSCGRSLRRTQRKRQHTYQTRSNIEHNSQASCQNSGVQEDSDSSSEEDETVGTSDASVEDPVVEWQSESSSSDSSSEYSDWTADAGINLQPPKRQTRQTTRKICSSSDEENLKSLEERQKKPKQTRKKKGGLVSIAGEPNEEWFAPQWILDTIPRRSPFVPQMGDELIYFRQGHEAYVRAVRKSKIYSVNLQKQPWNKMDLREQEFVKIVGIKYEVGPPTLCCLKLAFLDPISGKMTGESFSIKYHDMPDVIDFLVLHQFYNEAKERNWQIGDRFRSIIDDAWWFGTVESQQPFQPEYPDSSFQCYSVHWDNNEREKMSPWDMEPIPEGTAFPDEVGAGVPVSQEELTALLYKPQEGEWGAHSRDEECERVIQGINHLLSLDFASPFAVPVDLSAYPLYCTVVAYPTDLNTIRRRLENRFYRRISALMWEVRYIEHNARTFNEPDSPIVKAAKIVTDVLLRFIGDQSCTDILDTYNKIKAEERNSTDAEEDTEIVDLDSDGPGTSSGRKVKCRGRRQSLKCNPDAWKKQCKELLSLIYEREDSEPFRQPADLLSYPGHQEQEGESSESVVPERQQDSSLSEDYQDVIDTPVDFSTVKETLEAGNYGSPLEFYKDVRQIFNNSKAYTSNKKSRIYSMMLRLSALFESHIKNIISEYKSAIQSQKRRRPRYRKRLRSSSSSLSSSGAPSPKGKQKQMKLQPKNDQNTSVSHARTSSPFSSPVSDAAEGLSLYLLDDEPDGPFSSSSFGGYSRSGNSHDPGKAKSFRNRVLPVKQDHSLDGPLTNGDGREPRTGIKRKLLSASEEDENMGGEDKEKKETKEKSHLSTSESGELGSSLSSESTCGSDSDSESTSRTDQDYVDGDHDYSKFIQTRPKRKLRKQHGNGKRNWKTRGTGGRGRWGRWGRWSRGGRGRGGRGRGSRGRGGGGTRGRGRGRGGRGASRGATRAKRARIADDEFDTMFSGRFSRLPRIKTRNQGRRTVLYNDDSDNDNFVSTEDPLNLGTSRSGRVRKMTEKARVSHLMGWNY
Sequence of UniProt Q15365 (Q15365 whole entry): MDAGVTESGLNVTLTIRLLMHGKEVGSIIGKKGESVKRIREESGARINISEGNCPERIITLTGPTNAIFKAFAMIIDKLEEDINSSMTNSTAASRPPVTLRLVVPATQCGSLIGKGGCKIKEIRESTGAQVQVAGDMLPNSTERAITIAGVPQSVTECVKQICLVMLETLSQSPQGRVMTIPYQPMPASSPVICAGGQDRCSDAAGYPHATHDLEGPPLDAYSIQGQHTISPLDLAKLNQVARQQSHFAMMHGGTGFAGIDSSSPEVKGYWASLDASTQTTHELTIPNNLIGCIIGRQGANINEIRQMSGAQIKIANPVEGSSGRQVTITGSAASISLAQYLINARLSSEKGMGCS
Sequence of UniProt Q5M775 (Q5M775 whole entry): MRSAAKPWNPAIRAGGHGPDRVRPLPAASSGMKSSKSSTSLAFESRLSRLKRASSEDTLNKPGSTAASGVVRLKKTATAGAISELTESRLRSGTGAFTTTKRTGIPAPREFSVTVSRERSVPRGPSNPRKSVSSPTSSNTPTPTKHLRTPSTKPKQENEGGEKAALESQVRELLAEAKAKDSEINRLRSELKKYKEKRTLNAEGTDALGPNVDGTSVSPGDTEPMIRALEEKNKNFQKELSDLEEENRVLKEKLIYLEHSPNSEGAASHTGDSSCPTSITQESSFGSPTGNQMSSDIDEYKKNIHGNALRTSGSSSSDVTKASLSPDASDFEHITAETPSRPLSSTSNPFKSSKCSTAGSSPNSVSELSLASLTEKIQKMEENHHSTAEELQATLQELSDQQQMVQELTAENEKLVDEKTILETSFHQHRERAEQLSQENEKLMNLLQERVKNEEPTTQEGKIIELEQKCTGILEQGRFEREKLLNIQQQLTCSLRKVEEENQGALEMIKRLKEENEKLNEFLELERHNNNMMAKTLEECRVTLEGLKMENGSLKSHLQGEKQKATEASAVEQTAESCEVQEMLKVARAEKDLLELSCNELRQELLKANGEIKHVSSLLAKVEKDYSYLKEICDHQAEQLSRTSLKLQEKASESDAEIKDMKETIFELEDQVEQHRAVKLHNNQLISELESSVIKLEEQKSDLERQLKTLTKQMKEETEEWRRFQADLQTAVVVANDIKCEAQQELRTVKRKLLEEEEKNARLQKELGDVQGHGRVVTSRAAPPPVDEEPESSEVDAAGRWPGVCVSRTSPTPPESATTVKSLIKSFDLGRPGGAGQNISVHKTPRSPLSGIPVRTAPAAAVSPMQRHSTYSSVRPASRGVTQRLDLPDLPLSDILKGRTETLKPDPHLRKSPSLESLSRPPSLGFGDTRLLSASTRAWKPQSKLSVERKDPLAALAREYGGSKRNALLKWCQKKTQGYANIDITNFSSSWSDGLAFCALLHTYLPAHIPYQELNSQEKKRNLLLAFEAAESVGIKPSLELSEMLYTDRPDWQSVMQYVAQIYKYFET
Sequence of UniProt Q7Z3B4 (Q7Z3B4 whole entry): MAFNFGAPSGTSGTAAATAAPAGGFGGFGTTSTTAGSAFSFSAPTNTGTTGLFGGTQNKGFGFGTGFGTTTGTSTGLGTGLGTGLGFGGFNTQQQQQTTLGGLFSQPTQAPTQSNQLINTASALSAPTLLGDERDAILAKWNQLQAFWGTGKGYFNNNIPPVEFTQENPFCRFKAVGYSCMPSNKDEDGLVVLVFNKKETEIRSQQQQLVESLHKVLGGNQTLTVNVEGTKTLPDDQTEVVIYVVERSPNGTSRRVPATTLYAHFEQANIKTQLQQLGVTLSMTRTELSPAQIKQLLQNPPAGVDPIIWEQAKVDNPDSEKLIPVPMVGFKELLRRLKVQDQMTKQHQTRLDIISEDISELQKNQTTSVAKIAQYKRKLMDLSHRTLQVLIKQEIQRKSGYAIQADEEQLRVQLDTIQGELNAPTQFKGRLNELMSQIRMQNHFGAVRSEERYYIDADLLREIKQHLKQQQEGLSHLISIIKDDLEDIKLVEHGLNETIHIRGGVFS
Sequence of UniProt Q8TAT6 (Q8TAT6 whole entry): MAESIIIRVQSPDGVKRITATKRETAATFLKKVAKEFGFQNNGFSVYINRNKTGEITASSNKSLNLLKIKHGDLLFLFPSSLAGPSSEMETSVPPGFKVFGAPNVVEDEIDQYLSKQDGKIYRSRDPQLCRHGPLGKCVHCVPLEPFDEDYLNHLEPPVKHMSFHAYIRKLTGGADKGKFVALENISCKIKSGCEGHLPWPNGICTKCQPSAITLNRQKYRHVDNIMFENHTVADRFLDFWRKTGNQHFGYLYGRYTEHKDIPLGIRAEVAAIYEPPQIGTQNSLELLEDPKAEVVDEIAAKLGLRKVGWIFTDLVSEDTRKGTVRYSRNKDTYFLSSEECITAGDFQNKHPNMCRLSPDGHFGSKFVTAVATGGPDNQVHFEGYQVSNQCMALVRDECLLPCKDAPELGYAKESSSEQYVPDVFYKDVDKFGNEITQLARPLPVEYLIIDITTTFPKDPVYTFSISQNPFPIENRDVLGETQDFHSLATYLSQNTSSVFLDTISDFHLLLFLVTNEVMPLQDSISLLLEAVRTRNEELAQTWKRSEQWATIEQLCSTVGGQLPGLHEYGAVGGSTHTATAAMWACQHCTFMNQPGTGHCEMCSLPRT
Sequence of UniProt Q6I9Y2 (Q6I9Y2 whole entry): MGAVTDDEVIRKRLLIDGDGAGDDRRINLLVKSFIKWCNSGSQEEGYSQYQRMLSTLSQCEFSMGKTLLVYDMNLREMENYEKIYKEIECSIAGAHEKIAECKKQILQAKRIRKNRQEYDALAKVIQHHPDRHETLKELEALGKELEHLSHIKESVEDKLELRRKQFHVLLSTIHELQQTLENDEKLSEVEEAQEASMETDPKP

Target	NP40-soluble protein abundance (concentration: 1mM)	NP40-soluble protein abundance (concentration: 2mM)	NP40-soluble protein abundance (concentration: 4mM)	NP40-soluble protein abundance (concentration: 6mM)	NP40-soluble protein abundance (concentration: 8mM)	NP40-soluble protein abundance (concentration: 10mM)
UniProt Q5H8A4-5	0.979 ± 0.011	0.971 ± 0.019	0.983 ± 0.034	0.92 ± 0.01	0.9558 ± 0.0061	0.952 ± 0.016
UniProt Q93074-2	1.01 ± 0.032	1 ± 0.028	1.06 ± 0.019	0.971 ± 0.08	0.984 ± 0.042	0.999 ± 0.067
UniProt Q8TAT6|Q8TAT6-2	0.955 ± 0.025	0.961 ± 0.022	0.968 ± 0.044	0.983 ± 0.015	0.991 ± 0.036	1.02 ± 0.025
UniProt Q5M775|Q5M775-2|Q5M775-3|Q5M775-4|Q5M775-5	0.945 ± 0.062	0.89 ± 0.032	0.95 ± 0.05	1.04 ± 0.032	1.01 ± 0.031	0.992 ± 0.059
UniProt Q7Z3B4|Q7Z3B4-3	0.969 ± 0.054	0.9436 ± 0.0042	1 ± 0.064	1.07 ± 0.067	1.13 ± 0.078	1.09 ± 0.11
UniProt Q15365	1.031 ± 0.0057	1.04 ± 0.038	1.04 ± 0.033	1 ± 0.02	1.01 ± 0.014	1.01 ± 0.03
UniProt Q6RI45|Q6RI45-2|Q6RI45-3|Q6RI45-4|Q6RI45-5	0.999 ± 0.016	0.9969 ± 0.0018	0.986 ± 0.016	0.9818 ± 0.0045	1 ± 0.043	1 ± 0.022
UniProt Q8IWI9|Q8IWI9-3|Q8IWI9-4	1.02 ± 0.023	1.01 ± 0.021	1.01 ± 0.047	0.953 ± 0.014	0.924 ± 0.029	0.944 ± 0.046
UniProt Q16630-2|Q16630	1.067 ± 0.004	1.12 ± 0.043	1.149 ± 0.0081	1.22 ± 0.025	1.3 ± 0.017	1.51 ± 0.045
THOC7 (UniProt Q6I9Y2)	1.29 ± 0.045	1.47 ± 0.2	1.57 ± 0.24	1.73 ± 0.39	1.85 ± 0.47	1.93 ± 0.64
UniProt Q15056-2|Q15056	0.999 ± 0.037	1.03 ± 0.035	0.945 ± 0.14	0.94 ± 0.081	0.929 ± 0.087	0.884 ± 0.21
UniProt Q86U86|Q86U86-8	1.051 ± 0.009	1.1 ± 0.014	1.15 ± 0.017	1.226 ± 0.008	1.29 ± 0.035	1.37 ± 0.09
